Reference: the supplement of paper PMC13380429

System: Vero E6 infected with SARS-CoV-2
Assay: inhibition of SARS-CoV-2 cytopathic effect; higher = more antiviral protection, active = above 15
Details: 48 h

Measured: inhibition of SARS-CoV-2 cytopathic effect

O=C1c2cccnc2OC[C@@H]2CCCN12
inactive: 1 nM 0.83% | 8.33 nM 1.33% | 100 nM 0.65% | 833.33 nM 0.64% | 10000 nM -2.21%

Cc1c(OCC(F)(F)F)ccnc1C[S+]([O-])c1nc2ccccc2[nH]1 (stereo not given) [lansoprazole]
inactive: 1 nM 3.22% | 8.33 nM 0.73% | 100 nM -0.31% | 833.33 nM -1.96% | 10000 nM -1.14%

CO/N=C(\C(=O)N[C@@H]1C(=O)N2C(C(=O)O)=CCS[C@H]12)c1csc(N)n1 [ceftizoxim]
inactive: 1 nM -1.24% | 8.33 nM -13.2% | 100 nM -0.8% | 833.33 nM 0.85% | 10000 nM 0.82%

Fc1ccccc1-c1nc2ccn(Cc3ccc(-c4ccc(C(F)(F)F)cc4C(F)(F)F)nn3)cc-2n1 [tegobuvir]
inactive: 1 nM 0.53% | 8.33 nM 2.58% | 100 nM 3.4% | 833.33 nM 1.35% | 10000 nM -1.75%

NC(=O)N1C(=O)/C(=C(\O)c2cccs2)c2cc(Cl)ccc21 [tenidap]
inactive: 1 nM 1.19% | 8.33 nM 1.1% | 100 nM 0.33% | 833.33 nM 1.99% | 10000 nM -5.52%

CC(=O)Nc1ccc(OC(C)=O)cc1 [diacetamate]
inactive: 1 nM -0.51% | 8.33 nM 0.65% | 100 nM 3.04% | 833.33 nM 0.82% | 10000 nM 2.03%

Oc1ccnc2cc(Cl)ccc12 [chloroxoquinoline]
inactive: 1 nM -2.22% | 8.33 nM 0.71% | 100 nM 0.09% | 833.33 nM -0.05% | 10000 nM 1.04%

Cc1ccc(-n2nc(C(C)(C)C)cc2NC(=O)Nc2ccc(OCCN3CCOCC3)c3ccccc23)cc1 [doramapimod]
inactive: 1 nM -2.22% | 8.33 nM 1.14% | 100 nM -0.73% | 833.33 nM 4.29% | 10000 nM 8.03%

Cc1ccccc1/N=N/c1ccc(/N=N/c2c(O)ccc3ccccc23)c(C)c1 [sudan-IV]
inactive: 1 nM 8.71% | 8.33 nM -0.01% | 100 nM -4.36% | 833.33 nM -0.99% | 10000 nM -2.29%
